Unmarked numbers belong to inactive results. The rule behind the calls is not given here.

This test can be described thus: C. elegans survival during P. aeruginosa infection – whole organism (AID 651566).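 Note: tested at 14 µM; sign flipped so higher z means a lower ratio.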 The settings on record: C. elegans killed by P. aeruginosa, survival ratio.
Turning to `COc1ccc2cc(-c3c(-c4ccncc4)nc(-c4ccc(S(C)=O)cc4)n3C)ccc2c1` (centres undefined), the z-score was -0.78. In the case of `COc1ccc2cc(-c3c(-c4ccncc4)nc(-c4ccc(S(C)(=O)=O)cc4C)n3C)ccc2c1` it was 1.57; in that of `CN(C)CCCn1c(-c2nonc2N)nc2cnccc21`, 0.105. As for `CN1CCC(n2cnc(-c3ccc(F)cc3)c2-c2ccnc(Nc3ccccc3)n2)CC1`, the z-score is 0.955. In the case of `CCS(=O)(=O)c1ccc(OC)c(Nc2ncc(-c3cccc(-c4ccccc4F)c3)o2)c1`, the z-score is -0.07.

Consider `COC(=O)Nc1nc2ccc(Oc3ccc(NC(=O)Nc4cccc(C(=O)O)c4)cc3)cc2[nH]1`, for which the z-score is 0.33. With `COC(=O)Nc1nc2ccc(S(=O)(=O)c3ccc(NC(=O)Nc4cc(C(F)(F)F)ccc4F)cc3)cc2[nH]1` the figure was -0.105.

As for `COc1c(C(N)=O)cc(-c2ccc(Cl)cc2)cc1-c1ccc(S(N)(=O)=O)cc1`, the z-score is -0.43. In the case of `CN(C)CCNC(=O)Nc1ccc(N(C)c2ccnc(Nc3ccc(CS(C)(=O)=O)cc3)n2)cc1` it was -0.12; in that of `FC(F)(F)c1cccc(-c2nn3ncccc3c2-c2ccnc(Nc3ccc4c(c3)OCCO4)n2)c1`, -0.325; in that of `COc1cc(N2CCN(C(C)C)CC2)ccc1Nc1nc(Nc2cccc3ncccc23)c2cc[nH]c2n1`, 0.32. Turning to `NS(=O)(=O)c1ccc(NC2CC(c3cccc(O)c3)NN2)cc1` (centres undefined), the z-score is -1.21. In the case of `COc1ccccc1-c1cc(/C=C2\C(=O)Nc3ncc(Br)cc32)cc(Br)c1O` it was 0.69; in that of `CS(=O)(=O)CCNCc1cc(-c2cc3c(Nc4ccc(OCc5cccc(F)c5)c(Cl)c4)ncnc3s2)cs1`, 0.375. In the case of `CCCN1CCCC(c2ccc(Nc3nc(Nc4cc(F)ccc4C(N)=O)c4cc[nH]c4n3)c(OC)c2)C1` (centres undefined), the z-score is 1.62.

Regarding `COc1ccc2ncn(-c3cc(O[C@H](C)c4ccccc4C(F)(F)F)c(C(N)=O)s3)c2c1`, the z-score is 0.355. `Nc1nc(-c2ccc(F)cc2)c(-c2ccc3ncccc3n2)s1`: the z-score is -0.035. With `Cc1ccc2[nH]c(O)c(N=Nc3ccc(S(N)(=O)=O)cc3)c2c1` the figure was -0.295. On to `O=S1CCN(Cc2ccc(-c3ccc4ncnc(Nc5ccc(OCc6ccccc6)c(Cl)c5)c4c3)o2)CC1`, for which the z-score is 0.67.

With `CCn1c(-c2nonc2N)nc2c(C#CC(C)(C)O)ncc(OCC3CCNCC3)c21`, the z-score was -1.35. With `COc1ccc2ncnc(Nc3ccc(OCc4ccccc4)cc3)c2c1` the figure was 0.35; with `COc1cc(/C=N/Nc2ncnc3c2cnn3C(C)C)ccc1O`, -0.5; with `COc1ccc(-c2ccncc2)cc1C(N)=O`, 0.46. For `COc1ccc(-c2coc3ncnc(N)c23)cc1`, the z-score was 0.065. With `CCNC(=O)O[C@H]1CN[C@H](C#Cc2cc3ncnc(Nc4ccc(OCc5cccc(F)c5)c(Cl)c4)c3s2)C1` the figure was 1.02. In the case of `Fc1ccc(Nc2nccc(-c3c(-c4ccc(C(F)(F)F)cc4)nn4ncccc34)n2)cc1F` it was 0.135.

For the molecule `CCn1c(-c2nonc2N)nc2c(C#CC(C)(C)O)nc(OC[C@H](N)c3ccccc3)cc21`, the z-score is 0.015.

Regarding `Cc1nnc(-c2ccc(C)c(-c3ccc(C(=O)Nc4cccc(C#N)c4)cc3)c2)o1`, the z-score is -0.18.

On to `Oc1cccc(-c2nc(-c3ccccc3)[nH]c2-c2ccncc2)c1`, for which the z-score was 0.81. With `COc1ccc(-c2cc3c(N)ncnc3o2)cc1` the figure was 0.775. In the case of `NS(=O)(=O)c1ccc(N=Nc2c(O)[nH]c3ccc(-c4cnco4)cc23)cc1`, the z-score was -0.29. In the case of `NS(=O)(=O)c1cccc(-c2ccc3c(NC(=O)C4CC4)n[nH]c3c2)c1` it was -0.22. In the case of `COc1cc(N2CCN(C(C)C)CC2)ccc1Nc1nc(Nc2ccc(F)cc2C(N)=O)c2cc[nH]c2n1` it was 0.205; in that of `CC(C)=Cc1cccc2[nH]c(O)c(N=Nc3ccc(S(N)(=O)=O)cc3)c12`, -0.155.

With `Cc1ccc2c(-c3ccnc(Nc4ccccc4)n3)c(-c3ccc(F)cc3)nn2n1`, the z-score is 0.225. Turning to `Cc1c2ccc(N(C)c3ccnc(Nc4cccc(S(N)(=O)=O)c4)n3)cc2nn1C`, the z-score was 1. For the molecule `CNC(=O)c1cncc(/C=C/c2ccccc2Cl)c1`, the z-score was -0.36.

For the molecule `COc1cc2ncnc(Nc3ccc(C)c(O)c3)c2cc1OC`, the z-score is 0.58. On to `CC(C)c1ccc2c(N=Nc3ccc(S(N)(=O)=O)cc3)c(O)[nH]c2c1`, for which the z-score is 0.635.
